PubChem BioAssay (NCATS)
Records with an inconclusive call do not appear. Entries that show only a call come without a potency. Unmarked numbers belong to inactive results. Active and inactive are the calls of the source. Calls follow the shape of the dose curve; as a rule, active = well fitted inhibition curve with a large enough effect; inconclusive = small, poorly fitted or top-dose-only effect; inactive = no such curve, though single readings can be large or run the other way.

Experiments:
[1] = system: Zika virus NS2B-NS3 protease (unlinked complex); test: Primary screen GU Rhodamine qHTS for Zika virus inhibitors: Unlinked NS2B-NS3 protease assay (AID 1347159); also: nearly all actives have a fitted effect of over 60% in size
Procedure, shortened: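 Percent inhibition came from the 15-min rise in Rhodamine110 fluorescence (1.5 microM substrate, ~15% conversion), normalized to no-inhibitor and no-enzyme wells and Hill-fitted. Unlinked protease, 25 nM, pH 8.0 Tris buffer; compounds up to 114 microM, 15-min preincubation.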

[2] = system: Zika virus NS2B-NS3 protease (linked construct); test: Primary screen NINDS Rhodamine qHTS for Zika virus inhibitors (AID 1347160); also: nearly all actives have a fitted effect of over 55% in size
Procedure, shortened: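 Rhodamine110-peptide cleavage (1.5 µM substrate) by 25 nM linked NS2B-NS3 enzyme at pH 8.0 (Tris, Tween 20), after 15 min RT preincubation with compounds; 15-min fluorescence change normalized to controls and Hill-fitted.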
Potency is read from the fitted curve at half-maximal effect.

Compound	Potency [1]	Potency [2]	activity change, negative = inhibition [1]	activity change, negative = inhibition [2]
COc1cc2c(cc1-c1c(C)noc1C)ncc1[nH]c(=O)n(C(C)c3ccccn3)c12 (stereo unspecified)	inactive	inactive	–	–
O=C(NCCN1CCOCC1)c1cc2c(Oc3ccc(NC(=O)C4(C(=O)Nc5ccc(F)cc5)CC4)cc3)ccnc2[nH]1	inactive	inactive	–	–
Cc1ccc(-c2c(C(=O)CCl)n(CCCO)c3ncnc(N)c23)cc1	inactive	inactive	–	–
Cc1nc(Nc2cnn(C3CCNCC3)c2)nc2c1N(C)C(=O)c1cc3ccccc3cc1N2C	inactive	inactive	–	–
Cc1[nH]c2ccc(F)cc2c1-c1nc2c3cccnc3c3ncccc3c2[nH]1	inactive	inactive	–	–
CN(C)CCN(Cc1ccccc1)C(=O)c1cc(-c2ccc(F)cc2)n2nc(C(C)(C)C)cc2n1	inactive	inactive	–	–
Cc1cc(C(=O)Cn2cc(C#N)ccc2=O)c(C)n1Cc1ccccc1	inactive	inactive	–	–
CCC(=C(c1ccc(OCCN2CCCC2)cc1)c1ccc(OCCN2CCCC2)cc1)c1ccccc1	inactive	inactive	–	–
CC(=O)O[C@@H]1C[C@@]2(C)C(CC[C@]3(C)C2CC=C2C4CC(C)(C)CC[C@]4(C(=O)O)CC[C@]23C)C(C)(C)[C@H]1O (stereo partly specified)	7.08 µM (active)	11.2 µM (active)	–	–
C=CC(C)(O)CC/C=C(\C)C(=O)OC1C(O)C(CO)OC(OC(=O)C23CCC(C)(C)CC2C2=CCC4C5(C)CCC(OC6OC(COC7OCC(OC(C)=O)C(O)C7OC7OC(COC(C)=O)C(O)C(O)C7OC(C)=O)C(O)C(O)C6OC6OCC(O)C(O)C6O)C(C)(C)C5CCC4(C)C2(C)C(O)C3O)C1OC1OCC(OC2OCC(O)C(OC3OCC(O)C(O)C3O)C2O)C(O)C1O (stereo unspecified)	–	–	23.6% [at 19.1 µM]	-13.7% [at 10.7 µM]
C[C@@H]1CCCN1CCc1cc2cc(-c3ccc(C#N)cc3)ccc2o1	inactive	inactive	–	–
Cn1c(=O)c(F)c(Nc2ccc(I)cc2F)c2c(=O)n(CC(O)CO)cnc21 (stereo unspecified)	inactive	inactive	–	–
O=C(Nc1ccc(C(F)(F)F)cn1)N1CCN(c2ncccc2C(F)(F)F)CC1	inactive	inactive	–	–
CNS(=O)(=O)c1ccccc1Nc1nc(Nc2ccc(N3CCN(C)CC3)cc2OC)ncc1Br	inactive	inactive	–	–
Cn1nc(C(C)(C)C)cc1C(=O)N[C@@H](Cc1cccc(Cl)c1)C(=O)NCC#N	inactive	inactive	–	–
CNCCCC1(c2ccccc2)OC(C)(C)c2ccccc21 (stereo unspecified)	inactive	inactive	–	–
CCc1cc2c(cc1CC)CC(NCC(O)c1ccc(O)c3[nH]c(=O)ccc13)C2 (stereo unspecified)	inactive	inactive	–	–

Compound	Potency [1]	Potency [2]	activity change, negative = inhibition [1]	activity change, negative = inhibition [2]
C/C=C(/C=C(C)/C=C/C=C/C=C(\C)C(=O)C12OC1C(O)(CCO)NC2=O)C(=O)OC (stereo unspecified)	inactive	inactive	–	–
CC1(C)CC[C@]23CO[C@@]4(CCC5[C@@]6(C)CC[C@H](O[C@@H]7OC[C@H](O[C@@H]8O[C@H](CO)[C@@H](O)[C@H](O)[C@H]8O[C@@H]8OC[C@@H](O)[C@H](O)[C@H]8O)[C@H](O)[C@H]7O[C@@H]7O[C@H](CO)[C@@H](O)[C@H](O)[C@H]7O)[C@@](C)(CO)C6CC[C@@]5(C)[C@]4(C)C[C@H]2O)[C@@H]3C1 (stereo partly specified)	inactive	inactive	–	–
CC(C)(C)NC(=O)[C@H]1CC[C@H]2[C@@H]3CC[C@H]4NC(=O)CC[C@]4(C)[C@H]3CC[C@]12C	inactive	inactive	–	–
CN1CCN(c2ccc(Nc3cc(-c4cccc(-n5ccc6cc(C7CC7)cc(F)c6c5=O)c4CO)cn(C)c3=O)nc2)CC1	inactive	inactive	–	–
N#CC(CCCN1CCC(O)(c2ccc(Cl)cc2)CC1)(c1ccccc1)c1ccccc1	inactive	inactive	–	–
Nc1nc2c(ncn2C2OC3COP(=O)(O)OC3C2O)c(=O)[nH]1 (stereo unspecified)	inactive	inactive	–	–
CC(CCC1(O)OC2CC3C4CC=C5C[C@@H](O[C@@H]6O[C@H](CO)[C@@H](O[C@@H]7O[C@@H](C)[C@H](O)[C@@H](O)[C@H]7O)[C@H](O)[C@H]6O[C@@H]6O[C@@H](C)[C@H](O)[C@@H](O)[C@H]6O)CC[C@]5(C)C4CC[C@]3(C)[C@@]2(O)[C@@H]1C)CO[C@@H]1O[C@H](CO)[C@@H](O)[C@H](O)[C@H]1O (stereo partly specified)	inactive	inactive	–	–
O=C(c1cc(Cc2n[nH]c(=O)c3ccccc23)ccc1F)N1CCCNCC1	inactive	inactive	–	–
COC(=O)C(Cc1ccc(OCCn2c(=O)sc3cc(C(=O)c4ccccc4)ccc32)cc1)C(=O)OC	inactive	inactive	–	–
Nc1nc(OCc2cc(Br)cs2)c2[nH]cnc2n1	inactive	inactive	–	–
CC(C)(C)c1ccc(NC(=O)N2CCN(c3ncccc3Cl)CC2)cc1	inactive	inactive	–	–
CC[C@H]1OC(=O)[C@H](C)[C@@H](O[C@H]2C[C@@](C)(OC)[C@@H](O)[C@H](C)O2)[C@H](C)[C@@H](O[C@H]2O[C@H](C)C[C@H](N(C)C)[C@H]2O)[C@](C)(O)C[C@@H](C)C(=O)[C@H](C)[C@@H](O)[C@]1(C)O	inactive	inactive	–	–
CC(=O)O[C@@H]1C[C@@]23C[C@@]24CC[C@H](O[C@@H]2OC[C@H](O)[C@H](O)[C@H]2O)C(C)(C)[C@@H]4CC[C@H]3[C@]2(C)[C@@H](O)C34O[C@H](C[C@@H](C)[C@@H]3[C@@]12C)[C@@H](C(C)(C)O)O4	inactive	inactive	–	–
CNc1nc(Nc2ccc(C(=O)N3CCOCC3)cc2OC)nc2[nH]cc(Cl)c12	inactive	inactive	–	–
CNCc1cc(-c2ccccc2F)n(S(=O)(=O)c2cccnc2)c1	inactive	inactive	–	–
C=CC(=O)Nc1cccc(Nc2nc(Nc3ccc(OCCOC)cc3)ncc2F)c1	inactive	inactive	–	–
